# Bioassay records (PubChem BioAssay)
# sEH inh = soluble epoxide hydrolase inhibitors, primary screen, biochemical, human sEH | 91,000 compounds, 0.34% hits | Bifunctional epoxide hydrolase 2 (Homo sapiens), P34913 | inhibition, % at 2 µM | recombinant human sEH enzymatic activity assay; in the data active = inhibition above about 80%
# Target sequence (P34913 whole entry, looked up): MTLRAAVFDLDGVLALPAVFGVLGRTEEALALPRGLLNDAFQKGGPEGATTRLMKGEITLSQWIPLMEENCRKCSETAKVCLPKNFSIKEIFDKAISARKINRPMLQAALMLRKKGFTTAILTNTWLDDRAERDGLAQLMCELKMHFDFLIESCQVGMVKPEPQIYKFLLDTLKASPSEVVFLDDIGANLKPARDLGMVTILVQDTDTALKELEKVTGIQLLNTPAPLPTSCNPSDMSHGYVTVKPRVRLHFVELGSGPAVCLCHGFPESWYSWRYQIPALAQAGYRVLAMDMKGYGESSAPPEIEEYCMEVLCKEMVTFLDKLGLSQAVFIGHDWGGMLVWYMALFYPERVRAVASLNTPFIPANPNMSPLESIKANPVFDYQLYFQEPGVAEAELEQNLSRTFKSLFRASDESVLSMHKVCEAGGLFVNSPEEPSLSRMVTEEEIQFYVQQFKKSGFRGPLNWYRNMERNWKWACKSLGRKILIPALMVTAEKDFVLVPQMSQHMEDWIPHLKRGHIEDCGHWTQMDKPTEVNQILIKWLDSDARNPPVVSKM
# Cav3 T inh = Cav3.2 calcium influx blockers – cell-based, Fluo-4 calcium fluorescence, FDSS, MLSMR library, primary screen; Voltage-dependent T-type calcium channel subunit alpha-1H (Homo sapiens), O95180; Cav3.2-expressing cells; hits give low values; B-score at 10 µM; 100,000 compounds, 4% hits; AID 449739, 2010;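 active = single-dose well whose peak fluorescence ratio is a statistical outlier from its plate by either plate-standardised score or position-corrected B-score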
# IL1B NFkB inh = inhibitors of IL-1B driven NFkB p65 nuclear import, primary screen, imaging, HUVEC, IL-1B stimulus, high-content imaging; HUVEC IL-1B NFkB p65 nuclear translocation imaging; inhibition, % at 2 µM; 94,000 compounds, 0.43% hits;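 active = inhibition above about 30% together with a positive call from visual inspection of the well image, limit read from the data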;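 also: nuclear over cytoplasmic p65 intensity ratio measured by imaging; 0% = IL-1B stimulated DMSO wells and 100% = unstimulated DMSO wells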
# HUVEC tox IL1B = cytotoxicity in IL-1B stimulated HUVEC, primary screen, cytotoxicity control for IL-1B NFkB translocation project, imaging, Hoechst nuclear count, IL-1B stimulus. 94,000 compounds, 0.41% hits. cell count reduction, % at 2 µM. HUVEC cell count loss;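 active = cell count reduction more than 3 SD above the screen-wide mean, cut at about 70% in these data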;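 also: normalized per plate to untreated control cells as the no-loss baseline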
# NFkB transloc pot = enhancers of NFkB p65 translocation in HUVEC – imaging, IL-1B stimulus, high-content imaging, primary screen | 94,000 compounds, 0.3% hits | AID 819, 2007 | activation, % at 2 µM | HUVEC IL-1B NFkB p65 nuclear translocation imaging;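 active = activation above 40%, about the mean plus 3 SD, also judged a hit on visual image review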;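 also: percent activation is computed from the nuclear over cytoplasmic p65 intensity ratio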
# sEH act = soluble epoxide hydrolase activators, primary screen, biochemical, human sEH; Bifunctional epoxide hydrolase 2 (Homo sapiens), P34913; purified human sEH enzymatic activity, activator screen; activation, % at 2 µM; 91,000 compounds, 0.04% hits; AID 717, 2007; in the data active = activation above about 37%
# * = called active by the depositor; / = not tested or not shown. Only some compounds are listed: those with a hit (about 4.6% of all), similar ones and a draw of the others.
SMILES,sEH inh,Cav3 T inh,IL1B NFkB inh,HUVEC tox IL1B,NFkB transloc pot,sEH act
O/N=C1/CCc2cccc3cccc1c23,4.8,-1.29,6.4,-78.4,-6.4,-3.8
S=C(NCc1ccco1)N1CCN(Cc2ccc(Cl)cc2Cl)CC1,8.1,-3.64*,-10.9,-6.4,10.9,-5.5
COc1ccc(-n2c(Cc3cccn3C)nnc2SCC(=O)Nc2ccccc2OC)cc1,/,-2.73*,/,/,/,/
CCOC(=O)c1ccc(NC(=O)COc2ccc(-n3cnnn3)cc2)cc1,7.2,-0.364,-9.8,-19.4,9.8,-7.3
O=[N+]([O-])c1cc(Cl)cc(/C=N\Nc2ccccn2)c1O,0.3,-3.75*,8.0,-5.0,-8.0,3.1
CCN(CC)S(=O)(=O)c1cc(-c2nnc(-c3ccc(Br)cc3)o2)ccc1Cl,2.7,-2.53,2.7,-9.4,-2.7,-1.0
CC(C)(Oc1ccc(Cl)cc1)C(=O)OCC(=O)Nc1ncc(Cl)cc1Cl,16.6,-6.89*,-6.6,-9.9,6.6,-13.6
CCOC(=O)C1=NN(c2ccccc2C)C2=NC(C)=C(C(=O)OC)C(c3cccs3)N12 (centres undefined),6.8,-5.96*,8.7,-3.7,-8.7,-4.4
Cc1ccccc1NC(=O)/C(=C/c1ccccc1)c1ccccc1,-3.4,-4.78*,6.9,-60.7,-6.9,1.3
CCOC(=O)C(C)Oc1ccc(=O)n(-c2ccccc2)n1 (centres undefined),2.5,0.935,-6.3,8.0,6.2,-1.1
CCOC(=O)c1c(NS(=O)(=O)Cc2ccccc2)sc2c1CCCC2,-5.6,-4.21*,-12.8,0.6,12.8,7.7
COc1ccc(N2CCN(c3nc4ccccc4nc3NS(=O)(=O)c3ccccc3)CC2)cc1,-6.0,-4.2*,6.6,30.8,-6.6,3.9
COC(=O)c1c(C)oc2ccc(N(C(=O)c3ccncc3)S(=O)(=O)c3ccccc3)cc12,-16.0,-4.05*,8.8,0.8,-8.8,16.5
O=C(N/N=C/c1ccc([N+](=O)[O-])s1)c1cccc(Br)c1,59.4,-0.241,-18.1,-16.5,18.1,-58.9
CCn1c(CNc2cccc(Cl)c2)nnc1SCc1ccccc1,6.1,-1.1,7.5,-26.0,-7.5,-7.9
CC1CCCCN1C(=O)CSCC(=O)Nc1nc(-c2cccs2)cs1 (centres undefined),/,-4.93*,/,/,/,/
Cc1c(Cl)cccc1N1C(=O)C(N2C(=O)c3cccc([N+](=O)[O-])c3C2=O)C1c1cccs1 (centres undefined),10.7,-0.54,-2.0,0.7,2.0,-8.1
CCN(C(=O)COC(=O)c1ccc(OCc2c(C)noc2C)cc1)c1ccccc1,0.7,-0.917,-9.9,-8.0,9.9,-2.4
COc1cc(/C=C/C(=O)CC(=O)/C=C/c2ccc(O)c(OC)c2)ccc1O,/,-4.21*,/,/,/,/
CC1=CC(=O)c2c(O)ccc(O)c2C1=O,/,-5.47*,/,/,/,/
CCOC(=O)N1CCN(S(=O)(=O)c2ccc(C)c(C)c2C)CC1,-4.5,/,10.2,-2.9,-10.2,3.7
O=C(/C=C/c1cccs1)NC(=S)NNC(=O)Cc1cccs1,12.7,-4.24*,-4.7,-24.6,4.7,-7.6
N#Cc1ccc(-c2ccc3c(c2)OCO3)nc1SCC(=O)OCc1ccccc1,0.8,-4.64*,-5.1,-10.2,5.1,-1.3
CCOC(=O)c1cc2c(c(CSc3nc4ccccc4c(=O)n3Cc3ccco3)c1)OCOC2,11.9,0.102,-8.1,-11.1,8.1,-9.5
O=C(Nc1ccccc1)N1CCCC1,4.9,0.47,/,/,/,-4.8
CCn1c(CNc2ccc(Cl)cc2)nnc1SCc1ccc(C)cc1,21.0,-3.78*,-5.1,-15.2,5.1,-21.0
CCN(CC)CCN1C(=O)C(=O)/C(=C(/O)c2c(C)[nH]c(C(=O)OC)c2C)C1c1ccccc1 (centres undefined),-14.3,/,/,/,/,12.5
CCOC(=O)N1CCN(C(=O)CSCC(=O)Nc2nc(-c3cccs3)cs2)CC1,3.9,-1.35,7.5,-38.9,-7.5,-0.8
CCNc1c2c3c(cccc3n(C)c1=O)C(=O)c1ccccc1-2,/,-9.16*,4.7,-0.5,-4.7,/
